Results published in PubChem BioAssay (NCATS).
Several values for one entry are separate records, joined by “and”; a condition that tells them apart may be missing. Equal values may be shown once. Inconclusive results are not listed. Where a call stands in place of a potency, no number is given. A structure can be active in one record and inactive in another. Activity calls are given as the source filed them. Calls follow the shape of the dose curve; as a rule, active = well fitted curve in the direction sought with a large enough effect; inconclusive = small, poorly fitted or top-dose-only effect, or another doubt; inactive = no such curve, though single readings can be large; an effect the other way counts as inactive or inconclusive.

What was measured:
[1] = Viability qHTS for spleen associated tyrosine kinase inhibitor (SYKi) naive MV4-11 cells (AID 1963823); also: nearly all actives have a fitted effect of over 40% in size; also: potency is read from the fitted curve at half-maximal effect
Procedure, shortened: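 In this viability screen, compounds acted on SYK inhibitor naive MV4-11 cells for three days (72 hr, 37 C). Remaining viable cells were measured by CellTiter-Glo luminescence following a 10 min room-temperature development.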

[2] = Viability qHTS for spleen associated tyrosine kinase inhibitor (SYKi) drug resistant MV4-11 cells (AID 1963824); also: nearly all actives have a fitted effect of over 35% in size; also: potency is read from the fitted curve at half-maximal effect
Procedure, shortened: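 CellTiter-Glo luminescence, read 10 min after reagent addition, reports viability after a 72 hr compound exposure. Cells are an MV4-11 line made resistant to SYK inhibition, seeded at 500 per well onto compound-containing plates.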

[3] = Quantitative highthroughput screen to assess conditional lethalithy of NOMO1 cells grown in RPMI1640 with untreated serum (RPMI+s) (AID 1963876); also: nearly all actives have a fitted effect of over 35% in size; also: potency is read from the fitted curve at half-maximal effect
Procedure, shortened: (§1)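 Each medium arm—HPLM with 10% dialyzed FBS, or RPMI1640 with 5 mM glucose and 10% untreated or dialyzed FBS—was screened against an 11-point, 3-fold compound titration for 48 h at 37 °C, with CellTiter-Glo luminescence as endpoint.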

[4] = Quantitative highthroughput screen to assess conditional lethalithy of NOMO1 cells grown in RPMI1640 with dialyzed fetal bovine serum (RPMI+ds) (AID 1963877); also: nearly all actives have a fitted effect of over 30% in size; also: potency is read from the fitted curve at half-maximal effect; as to Viability: series mostly up to about 46 µM
Procedure, shortened: as §1

[5] = Quantitative highthroughput screen to assess conditional lethalithy of P12 Ichikawa cells grown in Human Plasma-Like Medium with dialyzed fetal bovine serum (HPLM+ds) (AID 1963879); conditions: Potency: viability; also: nearly all actives have a fitted effect of over 35% in size; also: potency is read from the fitted curve at half-maximal effect; as to Viability: series mostly up to about 46 µM
Procedure, shortened: as §1

[6] = Quantitative highthroughput screen to assess conditional lethalithy of P12 Ichikawa cells grown in RPMI1640 with dialyzed fetal bovine serum (RPMI+ds) (AID 1963880); conditions: Potency: P12-Ichikawa viability; also: nearly all actives have a fitted effect of over 35% in size; also: potency is read from the fitted curve at half-maximal effect
Procedure, shortened: as §1

[7] = Quantitative highthroughput screen to assess conditional lethalithy of P12 Ichikawa cells grown in RPMI1640 with untreated serum (RPMI+s) (AID 1963881); conditions: Potency: viability; also: nearly all actives have a fitted effect of over 35% in size; also: potency is read from the fitted curve at half-maximal effect; as to Viability: series mostly up to about 46 µM
Procedure, shortened: as §1

[8] = Quantitative highthroughput screen to assess conditional lethalithy of SEM cells grown in Human Plasma-Like Medium with dialyzed fetal bovine serum (HPLM+ds) (AID 1963882); also: nearly all actives have a fitted effect of over 35% in size; also: potency is read from the fitted curve at half-maximal effect; as to Viability: series mostly up to about 46 µM
Procedure, shortened: as §1

[9] = Quantitative highthroughput screen to assess conditional lethalithy of SEM cells grown in RPMI1640 with unreated serum (RPMI+s) (AID 1963883); also: nearly all actives have a fitted effect of over 35% in size; also: potency is read from the fitted curve at half-maximal effect
Procedure, shortened: as §1

[10] = Quantitative highthroughput screen to assess conditional lethalithy of SEM cells grown in RPMI1640 with dialyzed fetal bovine serum (RPMI+ds) (AID 1963884); also: nearly all actives have a fitted effect of over 35% in size; also: potency is read from the fitted curve at half-maximal effect; as to Viability: series mostly up to about 46 µM
Procedure, shortened: as §1

[11] = Cellular viability qHTS for adrenocortical cancer (ACC) cell line SW-13 (AID 1963989); conditions: SW-13 ACC cells viability, CellTiter-Glo, 48 h; activity (max response): stronger effect = lower value; also: nearly all actives have a fitted effect of over 65% in size; also: potency is read from the fitted curve at half-maximal effect;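 as to activity (max response): cells grown in serum-free medium with ITS supplement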
Procedure, shortened: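 Viability was read as CellTiter-Glo luminescence after 48 h compound treatment (up to 46 uM final) of SW-13 cells grown serum-free; titration curves were fit with a four-parameter logistic model to give IC50 and efficacy.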

[12] = Cellular viability qHTS for adrenocortical cancer (ACC) cell line NCI-H295R (AID 1963990); also: nearly all actives have a fitted effect of over 60% in size; also: potency is read from the fitted curve at half-maximal effect
Procedure, shortened: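 CellTiter-Glo ATP luminescence, read 48 h after compound addition, measured viability of NCI-H295R adrenocortical cells grown serum-free with ITS. Final concentrations spanned up to 46 uM. Data normalized to DMSO and doxorubicin, fitted for IC50 and maximal response.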

[13] = Quantitative highthroughput screen to assess conditional lethalithy of NOMO1 cells grown in Human Plasma-Like Medium with dialyzed fetal bovine serum (HPLM+ds) (AID 1963878); also: nearly all actives have a fitted effect of over 35% in size
Procedure, shortened: as §1

Structure (SMILES)	Potency [1]	Potency [2]	Potency [3]	Potency [4]	Potency [5]	Potency [6]	Potency [7]	Potency [8]	Potency [9]	Potency [10]	activity (max response) [11]	Potency [12]	Potency [11]	viability (% of control) [1]	viability, % of control [2]	activity change, negative = viability loss [12]	Potency [13]
C[C@@H]1C(=O)O[C@H]2CC34[C@H]5C[C@@H](C(C)(C)C)C36[C@H](OC(=O)[C@@H]6O)O[C@@]4(C(=O)O5)[C@]21O (stereo partly drawn)	inactive	inactive	inactive	inactive	inactive	inactive	inactive	inactive	inactive	inactive	-23.3% (inactive)	inactive					
COc1cc(C)c(Sc2cnc(NC(=O)c3ccc(CNC(C)C(C)C)cc3)s2)cc1C(=O)N1CCN(C(C)=O)CC1 (stereo not drawn)	5.25 µM (active) and 5.17 µM (active)	7.42 µM (active) and 8.2 µM (active)	inactive	inactive	inactive		inactive		5.26 µM (active)	5.26 µM (active)		7.94 µM (active)	17.8 µM (active)				
COc1ccc(-n2nc(C(N)=O)c3c2C(=O)N(c2ccc(N4CCCCC4=O)cc2)CC3)cc1	inactive	inactive	0.118 µM (active)	0.235 µM (active)	2.64 µM (active)	2.96 µM (active)	2.64 µM (active)		inactive	inactive	-9.7% (inactive)	inactive					
O=P(O)(O)C(O)(Cn1ccnc1)P(=O)(O)O			inactive	inactive	inactive	inactive	inactive	inactive	inactive		-1.67% (inactive)			79.2% [at 4.97 µM] (inactive)	89.7% [at 4.97 µM] (inactive)	-3.44% [at 3.81 µM] (inactive)	
O=C1c2c(O)cc(O)cc2OC(c2ccc(O)c(O)c2)C1O (stereo not drawn)	inactive	inactive	inactive	inactive	inactive	inactive	inactive	inactive	inactive		-4.92% (inactive)	inactive					
COc1ccc2cc([C@H](C)C(=O)O)ccc2c1	inactive	inactive	inactive	inactive	inactive		inactive		9.35 µM (active)	10.5 µM (active)	13.9% (inactive) and -10.9% (inactive)	inactive					
CON(C)C(=O)N1N=C(c2cc(F)ccc2F)S[C@@]1(CCCN)c1ccccc1	0.0092 µM (active)	10.3 nM (active) and 3.3 nM (active)	0.0209 µM (active)	0.0234 µM (active)	0.0263 µM (active)	0.0331 µM (active)	0.0209 µM (active)	0.0052 µM (active)	0.0117 µM (active)				0.0141 µM (active)				
CNC(=O)c1ccc(Nc2ncc(C(F)(F)F)c(NCc3nccnc3N(C)S(C)(=O)=O)n2)cc1	130 nM (active) and 332 nM (active)	291 nM (active) and 525 nM (active)	inactive	inactive	inactive	inactive	inactive		1.05 µM (active)	0.933 µM (active)		7.94 µM (active)					
CC(C(=O)O)c1cccc(C(=O)c2ccccc2)c1 (stereo not drawn)	inactive	inactive	inactive	inactive		inactive	inactive	inactive	inactive		3.98% (inactive) and 6.3% (inactive)	inactive					
S=P(N1CC1)(N1CC1)N1CC1	inactive and 6.61 µM (active)	3.32 µM (active)	inactive	inactive	inactive		inactive				10.4% (inactive)	inactive					
Clc1ccc2c(c1)C(N1CCNCC1)=Nc1ccccc1O2	inactive	13.3 µM (active) and inactive	inactive	inactive	inactive		inactive	inactive	inactive	inactive							
COc1ccc2c(c1)c(C1=C(c3c[nH]c4ccccc34)C(=O)NC1=O)cn2CCCN(C)C	0.148 µM (active)	0.332 µM (active)	inactive	inactive	inactive		inactive						15.8 µM (active)				
CCOC(=O)c1ccc(OC(=O)CCCCCN=C(N)N)cc1	inactive	inactive	3.32 µM (active)	3.32 µM (active)	1.87 µM (active)		7.43 µM (active)				3.73% (inactive)	inactive					
CN1CCN(c2ccc(C(=O)Nc3n[nH]c4ccc(Cc5cc(F)cc(F)c5)cc34)c(NC3CCOCC3)c2)CC1	209 nM (active) and 164 nM (active)	326 nM (active) and 372 nM (active) and 411 nM (active)	26.3 µM (active)	20.9 µM (active)		18.6 µM (active)	23.4 µM (active)	4.17 µM (active)	5.24 µM (active)	3.71 µM (active)			3.16 µM (active)				
CC(C)[C@H](O)C(=O)N[C@@H](C)C(=O)N[C@@H]1C(=O)N(C)CCc2ccccc21	inactive	inactive	inactive	inactive	inactive	inactive	inactive	inactive	inactive	inactive	8.71% (inactive)	inactive					
CC(c1cc2ccccc2s1)N(O)C(N)=O (stereo not drawn)	inactive	inactive	inactive	inactive	inactive	inactive	inactive			inactive	-61.3% (inactive)	inactive					
CC(C)(C)Cn1c(N)nc2ccc(-c3[nH]c(C(C)(C)C)nc3-c3ccc(F)cc3)nc21	16.6 µM (active)	461 nM (active) and 14.8 µM (active)	inactive	inactive	inactive	inactive	inactive	inactive					25.1 µM (active)				
NC(=O)c1ccc2nc(-c3ccc(Oc4ccc(Cl)cc4)cc3)[nH]c2c1	5.17 µM (active)	2.95 µM (active) and 8.2 µM (active)	inactive	inactive		inactive						25.1 µM (active)	28.2 µM (active)				
Oc1cc2c(cc1O)C1c3ccc(O)c(O)c3OCC1(O)C2 (stereo not drawn)	16.6 µM (active)	14.8 µM (active)	inactive	inactive	inactive	inactive		inactive	inactive	inactive	-7.46% (inactive)	inactive					
c1cc(-c2cnn3cc(-c4ccc(OCCN5CCCCC5)cc4)cnc23)ccn1	0.0206 µM (active)	20.6 nM (active) and 20.9 nM (active)	inactive	inactive		inactive		inactive	inactive	inactive		12.6 µM (active)	11.2 µM (active)				
COc1ccc2cc(-c3nc(-c4ccc(S(C)=O)cc4)[nH]c3-c3ccncc3)ccc2c1 (stereo not drawn)	9.34 µM (active) and 11.6 µM (active)	9.34 µM (active) and 13 µM (active)	inactive	inactive	inactive			inactive	inactive	inactive		28.2 µM (active)					
NC(=O)Nc1cc(-c2cccc(F)c2)sc1C(=O)N[C@H]1CCCNC1	inactive	inactive	1.05 µM (active)	0.59 µM (active)		1.18 µM (active)	1.18 µM (active)		0.0074 µM (active)			0.794 µM (active)	1.78 µM (active)				
C[C@@H]1COC(Nc2ccc3ncnc(Nc4ccc(OCc5nccs5)c(Cl)c4)c3c2)=N1	4.11 µM (active)	2.91 µM (active)	inactive	inactive		18.7 µM (active)						28.2 µM (active)	15.8 µM (active)				
CC(C)[C@@H](CS(=O)(=O)C(C)C)N1C(=O)[C@@](C)(CC(=O)O)C[C@H](c2cccc(Cl)c2)[C@H]1c1ccc(Cl)cc1	18.6 µM (active)	14.6 µM (active) and 16.6 µM (active)	1.66 µM (active)	2.09 µM (active)	0.209 µM (active)	1.17 µM (active)	0.933 µM (active)		0.295 µM (active)								
COc1cc(Nc2nc3ccccc3nc2NS(=O)(=O)c2ccc(NC(=O)c3ccc(C)c(OC)c3)cc2)cc(OC)c1	18.6 µM (active)	18.6 µM (active)	inactive	7.43 µM (active)	5.9 µM (active)	14.8 µM (active)					11.3% (inactive)						
CCCCNc1cc(C(=O)O)cc(S(N)(=O)=O)c1Oc1ccccc1	inactive	inactive	inactive		inactive	inactive	inactive	inactive	inactive	inactive	16.2% (inactive) and -1.57% (inactive)	inactive					inactive
